{
  "source": "PubChem BioAssay (NCATS)",
  "key": {"[1]": {"assay": "Primary qHTS for Huh7 cytotoxicity: counterscreen for inhibitors of MERS-S pseudotyped particle cell entry (AID 1479147)", "conditions": "outcome: at 57.1 µM (top of the series) unless noted"}, "[2]": {"assay": "Primary qHTS for Vero E6 cytotoxicity: counterscreen for inhibitors of SARS-S pseudo-typed particle cell entry (AID 1479150)", "conditions": "outcome: at 57.1 µM (top of the series) unless noted"}, "[3]": {"assay": "Confirmatory qHTS for VERO E6 Cytotoxicity Assay: Counterscreen for SARS-CoV-2 CPE Assay (AID 1508605); also: nearly all actives have a fitted effect of over 60% in size"}, "[4]": {"assay": "Cytotoxicity counterscreen for inhibitors of SARS-CoV-2 cell entry (AID 1645845); also: nearly all actives have a fitted effect of over 50% in size; also: potency is read from the fitted curve at half-maximal effect", "conditions": "outcome: at 57.1 µM (top of the series) unless noted", "outline": "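ATP-content luminescence (ATPLite 1step, 15 min RT) read after 48 h compound exposure of Expi293F cells stably expressing human ACE2; normalized to cells-only wells and media-only wells.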"}, "[5]": {"assay": "Primary qHTS to identify inhibitors of SARS-CoV-2 cell entry (AID 1645846); also: nearly all actives have a fitted effect of over 45% in size; also: potency is read from the fitted curve at half-maximal effect", "conditions": "SARS-CoV-2 pseudovirus cell entry assay, luminescence; activity change, negative = inhibition: at 57.1 µM (top of the series) unless noted", "outline": "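HEK293 cells stably expressing human ACE2, pre-treated 1 h with compound, then infected with MLV particles pseudotyped with Wuhan-Hu-1 spike (C-terminal 19-aa truncation). Luciferase luminescence after 48 h at 37 °C, normalised to spike PP and bald PP.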"}, "[6]": {"assay": "Confirmatory qHTS to identify inhibitors of SARS-CoV-2 cell entry (AID 1645844); also: potency is read from the fitted curve at half-maximal effect; nearly all actives have a fitted effect of over 45% in size", "outline": "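Luminescence entry read-out after 48 h: spike-pseudotyped MLV particles (Wuhan-Hu-1, 19-aa C-terminal truncation) added to compound-pretreated (1 h) HEK293-ACE2 cells; Data were normalised to bald PP and spike PP wells.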"}, "[7]": {"assay": "VSVG counterscreen qHTS to identify inhibitors of SARS-CoV-2 cell entry (AID 1645847); also: potency is read from the fitted curve at half-maximal effect; nearly all actives have a fitted effect of over 65% in size", "outline": "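HEK293-ACE2 cells (Expi293F, human ACE2) pretreated 1 h with compound, then infected with MLV-based VSV-G pseudotyped particles for 48 h at 37 C; luciferase luminescence normalized to VSV-G PP and bald PP wells.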"}},
  "note": "Inconclusive results are not listed. Where a call stands in place of a potency, no number is given. Activity calls are given as the source filed them. Calls follow the shape of the full dose curve.",
  "data": [
    {"smiles": "CC(CN1c2ccccc2Sc2ccc(S(=O)(=O)N(C)C)cc21)N(C)C", "note": "(stereo unspecified)", "values": [
      {"measurement": "Potency", "setting": "[1]", "value": "inactive"},
      {"measurement": "Potency", "setting": "[2]", "value": "inactive"},
      {"measurement": "Potency", "setting": "[3]", "value": "inactive"}
    ]},
    {"smiles": "CC[C@@H](C(=O)[C@@H](C)[C@@H](O)[C@H](C)CCc1ccc(C)c(O)c1C(=O)O)[C@H]1O[C@](CC)([C@H]2CC[C@](O)(CC)[C@H](C)O2)C[C@@H]1C", "values": [
      {"measurement": "Potency", "setting": "[1]", "value": "inactive"},
      {"measurement": "Potency", "setting": "[2]", "value": "inactive"},
      {"measurement": "Potency", "setting": "[4]", "value": "8.91 µM (active)"},
      {"measurement": "Potency", "setting": "[5]", "value": "5.01 µM (active)"}
    ]},
    {"smiles": "COc1cc2c(cc1OC)[C@H]1C[C@@H](OC(=O)[C@@H](N)C(C)C)[C@H](CC(C)C)CN1CC2", "values": [
      {"measurement": "Potency", "setting": "[1]", "value": "inactive"},
      {"measurement": "Potency", "setting": "[2]", "value": "inactive"},
      {"measurement": "Potency", "setting": "[4]", "value": "inactive"}
    ]},
    {"smiles": "Cc1ccc(C2(O)CCN(CCCC(=O)c3ccc(F)cc3)CC2)cc1", "values": [
      {"measurement": "Potency", "setting": "[1]", "value": "inactive"},
      {"measurement": "Potency", "setting": "[2]", "value": "inactive"},
      {"measurement": "Potency", "setting": "[4]", "value": "inactive"}
    ]},
    {"smiles": "CCN1CCN(Cc2ccc(Nc3ncc(F)c(-c4cc(F)c5nc(C)n(C(C)C)c5c4)n3)nc2)CC1", "values": [
      {"measurement": "Potency", "setting": "[1]", "value": "inactive"},
      {"measurement": "Potency", "setting": "[2]", "value": "inactive"},
      {"measurement": "Potency", "setting": "[6]", "value": "5.41 µM (active)"},
      {"measurement": "Potency", "setting": "[4]", "value": "inactive"},
      {"measurement": "Potency", "setting": "[5]", "value": "10 µM (active)"},
      {"measurement": "Potency", "setting": "[7]", "value": "6.81 µM (active)"}
    ]},
    {"smiles": "CC(CC(c1ccccc1)c1ccccc1)NC(C)(C)C", "note": "(stereo unspecified)", "values": [
      {"measurement": "Potency", "setting": "[1]", "value": "inactive"},
      {"measurement": "Potency", "setting": "[2]", "value": "inactive"},
      {"measurement": "Potency", "setting": "[4]", "value": "inactive"}
    ]},
    {"smiles": "CC(C)C[C@H]1C(=O)O[C@H](Cc2ccc(N3CCOCC3)cc2)C(=O)N(C)[C@@H](CC(C)C)C(=O)O[C@H](C)C(=O)N(C)[C@@H](CC(C)C)C(=O)O[C@H](Cc2ccc(N3CCOCC3)cc2)C(=O)N(C)[C@@H](CC(C)C)C(=O)O[C@H](C)C(=O)N1C", "values": [
      {"measurement": "Potency", "setting": "[1]", "value": "inactive"},
      {"measurement": "Potency", "setting": "[2]", "value": "inactive"},
      {"measurement": "Potency", "setting": "[3]", "value": "inactive"}
    ]},
    {"smiles": "CCCCCCCCCC(=O)OCCN1CCN(CC/C=C2\\c3ccccc3Sc3ccc(C(F)(F)F)cc32)CC1", "values": [
      {"measurement": "Potency", "setting": "[1]", "value": "inactive"},
      {"measurement": "Potency", "setting": "[2]", "value": "inactive"},
      {"measurement": "Potency", "setting": "[4]", "value": "inactive"}
    ]},
    {"smiles": "CO[C@H]1/C=C\\O[C@@]2(C)Oc3c(C)c(O)c4c(O)c(c5c(c4c3C2=O)=NC2(CCN(CC(C)C)CC2)N=5)NC(=O)/C(C)=C\\C=C/[C@H](C)[C@H](O)[C@@H](C)[C@@H](O)[C@@H](C)[C@H](OC(C)=O)[C@@H]1C", "values": [
      {"measurement": "Potency", "setting": "[1]", "value": "inactive"},
      {"measurement": "Potency", "setting": "[2]", "value": "inactive"},
      {"measurement": "Potency", "setting": "[4]", "value": "inactive"},
      {"measurement": "activity change, negative = inhibition", "setting": "[5]", "value": -26.3, "unit": "%"}
    ]},
    {"smiles": "CCCCCCCCCC(=O)OCCN1CCN(CCCN2c3ccccc3Sc3ccc(C(F)(F)F)cc32)CC1", "values": [
      {"measurement": "Potency", "setting": "[1]", "value": "inactive"},
      {"measurement": "Potency", "setting": "[2]", "value": "inactive"},
      {"measurement": "Potency", "setting": "[4]", "value": "inactive"}
    ]},
    {"smiles": "CC(C)C[C@H]1C(=O)N2CCC[C@H]2[C@]2(O)O[C@](NC(=O)[C@@H]3C=C4c5cccc6[nH]c(Br)c(c56)CC4N(C)C3)(C(C)C)C(=O)N12", "note": "(stereo partly specified)", "values": [
      {"measurement": "Potency", "setting": "[1]", "value": "inactive"},
      {"measurement": "Potency", "setting": "[2]", "value": "inactive"},
      {"measurement": "Potency", "setting": "[4]", "value": "inactive"},
      {"measurement": "Potency", "setting": "[5]", "value": "22.4 µM (active)"}
    ]},
    {"smiles": "CCC1OC(=O)[C@H](C)C(=O)[C@H](C)[C@@H](OC2O[C@H](C)C[C@H](N(C)C)[C@H]2O)[C@](C)(OC)C[C@@H](C)C(=O)[C@@H](C)[C@@H]2N(CCCCn3cnc(-c4cccnc4)c3)C(=O)O[C@]12C", "note": "(stereo partly specified)", "values": [
      {"measurement": "Potency", "setting": "[1]", "value": "inactive"},
      {"measurement": "Potency", "setting": "[2]", "value": "inactive"},
      {"measurement": "Potency", "setting": "[4]", "value": "inactive"}
    ]},
    {"smiles": "CN1CCc2c(c3ccccc3n2Cc2ccccc2)C1", "values": [
      {"measurement": "Potency", "setting": "[1]", "value": "inactive"},
      {"measurement": "Potency", "setting": "[2]", "value": "inactive"}
    ]},
    {"smiles": "O=NCc1ccc([N+](=O)[O-])o1", "values": [
      {"measurement": "Potency", "setting": "[1]", "value": "inactive"},
      {"measurement": "Potency", "setting": "[2]", "value": "inactive"}
    ]},
    {"smiles": "CC(=O)c1ccc2c(c1)N(CCCN1CCN(CCO)CC1)c1ccccc1S2", "values": [
      {"measurement": "Potency", "setting": "[1]", "value": "inactive"},
      {"measurement": "Potency", "setting": "[2]", "value": "inactive"},
      {"measurement": "Potency", "setting": "[4]", "value": "inactive"},
      {"measurement": "activity change, negative = inhibition", "setting": "[5]", "value": -25.7, "unit": "%"}
    ]},
    {"smiles": "OC(CCN1CCCCC1)(c1ccccc1)C1CCCC1", "note": "(stereo unspecified)", "values": [
      {"measurement": "Potency", "setting": "[1]", "value": "inactive"},
      {"measurement": "Potency", "setting": "[2]", "value": "inactive"},
      {"measurement": "Potency", "setting": "[4]", "value": "inactive"}
    ]},
    {"smiles": "C=Cc1c(C)c2cc3nc(cc4[nH]c(cc5nc(cc1[nH]2)C(C)=C5CCC(=O)O)c(CCC(=O)OC)c4C)[C@@]1(C)C3=CC=C(C(=O)OC)[C@@H]1C(=O)OC", "values": [
      {"measurement": "Potency", "setting": "[1]", "value": "inactive"},
      {"measurement": "Potency", "setting": "[2]", "value": "inactive"},
      {"measurement": "Potency", "setting": "[4]", "value": "inactive"}
    ]},
    {"smiles": "CCCCCCC(COC(=O)c1cccnc1)(COC(=O)c1cccnc1)COC(=O)c1cccnc1", "values": [
      {"measurement": "Potency", "setting": "[1]", "value": "inactive"},
      {"measurement": "Potency", "setting": "[2]", "value": "inactive"},
      {"measurement": "Potency", "setting": "[4]", "value": "inactive"}
    ]},
    {"smiles": "Cc1cncc(CN2CCC(=C3c4ccc(Cl)cc4CCc4cccnc43)CC2)c1", "values": [
      {"measurement": "Potency", "setting": "[1]", "value": "inactive"},
      {"measurement": "Potency", "setting": "[2]", "value": "inactive"},
      {"measurement": "Potency", "setting": "[6]", "value": "0.607 µM (active)"},
      {"measurement": "Potency", "setting": "[5]", "value": "12.6 µM (active)"},
      {"measurement": "Potency", "setting": "[7]", "value": "27.1 µM (active)"}
    ]},
    {"smiles": "CCOC(=O)Oc1c(OC)cc(C(=O)O[C@@H]2C[C@@H]3CN4CCc5c([nH]c6cc(OC)ccc56)[C@H]4C[C@@H]3[C@H](C(=O)OC)[C@H]2OC)cc1OC", "values": [
      {"measurement": "Potency", "setting": "[1]", "value": "inactive"},
      {"measurement": "Potency", "setting": "[2]", "value": "inactive"},
      {"measurement": "Potency", "setting": "[4]", "value": "inactive"},
      {"measurement": "Potency", "setting": "[5]", "value": "22.4 µM (active)"}
    ]},
    {"smiles": "O=c1ccc2ccc(OCCCCN3CCN(c4cccc5sccc45)CC3)cc2[nH]1", "values": [
      {"measurement": "Potency", "setting": "[1]", "value": "inactive"},
      {"measurement": "Potency", "setting": "[2]", "value": "inactive"},
      {"measurement": "Potency", "setting": "[3]", "value": "inactive"}
    ]},
    {"smiles": "N#Cc1ccc2[nH]cc(CCCCN3CCN(c4ccc5oc(C(N)=O)cc5c4)CC3)c2c1", "values": [
      {"measurement": "Potency", "setting": "[1]", "value": "inactive"},
      {"measurement": "Potency", "setting": "[2]", "value": "inactive"},
      {"measurement": "Potency", "setting": "[3]", "value": "inactive"},
      {"measurement": "Potency", "setting": "[4]", "value": "inactive"}
    ]},
    {"smiles": "Cc1cc(-n2c(=O)[nH]c(=O)n(C)c2=O)ccc1Oc1ccc(SC(F)(F)F)cc1", "values": [
      {"measurement": "Potency", "setting": "[1]", "value": "inactive"},
      {"measurement": "Potency", "setting": "[2]", "value": "inactive"},
      {"measurement": "Potency", "setting": "[4]", "value": "inactive"}
    ]},
    {"smiles": "COc1c(-c2ccc3cc(NS(C)(=O)=O)ccc3c2)cc(-n2ccc(=O)[nH]c2=O)cc1C(C)(C)C", "values": [
      {"measurement": "Potency", "setting": "[1]", "value": "inactive"},
      {"measurement": "Potency", "setting": "[2]", "value": "inactive"},
      {"measurement": "Potency", "setting": "[4]", "value": "inactive"}
    ]}
  ]
}
